Screens as filed in PubChem.
PG9 binder – small molecules binding HIV-1 gp120 antibody PG9; 360,000 compounds, 0.43% hits; AID 624416; TR-FRET gp120-PG9 antibody binding; inhibition, % at 6.7 µM; in the data active = inhibition above about 8.5%
SMARCA2 activ – increases SMARCA2 function in MMTV reporter cells; activation, % at 9.1 µM; AID 652017; MG213 cells, MMTV-luciferase reporter, dexamethasone, overnight; 370,000 compounds, 1% hits; in the data active = activation above about 7.8%
HSF1 inhib – HSF1 inhibition; activity change, negative = inhibition, % at 7.5 µM (by protocol); 300,000 compounds, 0.77% hits; NIH3T3-HGL HSE-luciferase, MG132-induced, luminescence 8 h; active compounds read low;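 active = more than half of replicate wells show activity change below -50%, luminescence cut by over half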;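 note: luciferase reports HSF-1 transcriptional activity via heat shock element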
AI-2 QS mod – Vibrio harveyi AI-2 quorum sensing modulation. activity change, % at 7.5 µM. 300,000 compounds, 0.4% hits. AID 2094. Vibrio harveyi JMH597 AI-2 luminescence/OD600 ratio, 9 h; active compounds read low; strain lacks LuxN and CqsS sensors; 0 = neutral-control median; in the data active = activity change below about -75%, passing the limit was not always enough;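 note: luminescence divided by OD600 gain over 9 h not by final OD600 alone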
FXN GAA850 act – frataxin GAA850 promoter activation. 360,000 compounds, 0.56% hits. HEK293 lucGAA850 FXN promoter luciferase reporter, 24 h; percent of 10 µM SAHA response. activation, % at 6 µM;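 active = activation above the average of all compounds screened plus 3 SD, cutoff fixed separately per campaign, cut at about 7.5% in these data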
HSP90 inh – HSP90 refolding inhibition in rabbit reticulocyte lysate. AID 1789. 290,000 compounds, 0.91% hits. luciferase refolding luminescence, 3 h. inhibition, % at 5.6 µM;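 active = inhibition above the screen-wide mean plus 3 SD, computed separately per campaign, cut at about 16% in these data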;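 note: inhibitors lower the luminescence because luciferase stays unfolded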
PG9 binder conf – confirmation of small molecules binding HIV-1 gp120 antibody PG9; shares compounds with PG9 binder; TR-FRET PG9 antibody binding, biochemical; inhibition, % at 6.7 µM; 1,500 compounds, 90% hits; AID 651571; in the data active = inhibition above about 9%
PGV04 counter – PGV04 control antibody binding, counter-screen; inhibition, % at 6.7 µM; shares compounds with PG9 binder; 1,500 compounds, 95% hits; TR-FRET PGV04 antibody-gp120 binding, biochemical; in the data active = inhibition above about 9.5%
PG9 bind DR – small molecules binding HIV-1 gp120 antibody PG9; shares compounds with PG9 binder; TR-FRET PG9 antibody-gp120 binding inhibition; IC50, µM; 95 tested, under 10 active; in the data active = IC50 below about 10 µM
PGV04 DR counter – PGV04 binding, dose response counter-screen | shares compounds with PG9 binder | TR-FRET binding to control antibody PGV04 | IC50, µM | 95 compounds, 20% hits | AID 651937
PG126 binding DR – PG126 binding, dose response counter-screen; 95 compounds, 20% hits; TR-FRET binding to antibody PG126, counterscreen; shares compounds with PG9 binder; IC50, µM
Numbers stand for hits; . = inactive; ? = inconclusive; / = not tested or not shown. Compounds with a hit are over-represented: about 3.4% of the library has one in this group of screens. Cut-off read from the data, not from the text of the source, unless noted: active = IC50 below about 9 µM; inactive = the rest.

SMILES	PG9 binder	SMARCA2 activ	HSF1 inhib	AI-2 QS mod	FXN GAA850 act	HSP90 inh	PG9 binder conf	PGV04 counter	others
COC(=O)c1ccc(COc2cc(O)c3c(c2)OC(C)(C)CC3=O)cc1	.	.	.	.	.	.	/	/
O=C(Cc1ccccc1)c1nc2ccccc2s1	.	.	.	.	.	.	/	/
N#Cc1c(-c2ccccc2)nc(SCC(=O)Nc2ccc(OC(F)(F)Cl)cc2)[nH]c1=O	8.8	.	.	.	.	.	18.0	22.2
CCC(C)[C@H](Nc1nc(-c2ccccc2)nc2c1oc1ccccc12)C(=O)O (some centres not stated)	.	.	.	.	.	.	/	/
OCCC1CN(Cc2nc(-c3ccccc3)cs2)CCN1C1CCCC1 (configuration not stated)	.	.	.	.	.	.	/	/
O=C(CSc1nnc(-c2ccc(Br)cc2)n1C1CCCCC1)N1CCCC1	9.3	.	.	.	.	.	8.7	10.2
CCCc1cc(=O)oc2cc(OCC(=O)Nc3ccc(S(N)(=O)=O)cc3)ccc12	18	.	.	.	.	.	24	22	PG9 bind DR=.;PGV04 DR counter=.;PG126 binding DR=.
CCN(CC)C(=O)CSc1nc(N)c(C#N)c(-c2cccs2)c1C#N	44.1	.	.	.	.	.	17.9	29.7
O=[N+]([O-])c1cccc(N=NNc2cccc([N+](=O)[O-])c2)c1	.	.	/	/	.	/	/	/
CC(C)CCNC(=O)c1cc2c(=O)[nH]c3ccccc3c2s1	10.0	.	.	.	.	.	16.9	20.9
O=S(=O)(Nc1nc2ccccc2[nH]1)c1ccccc1	.	.	.	.	.	.	/	/
CSc1cccc(NC(=O)CCCn2c(=O)c3cccn3c3cccnc32)c1	11.8	.	.	.	.	.	14.3	20.2
COC(=O)C1C=CC(OC2OC(COC(C)=O)C(OC(C)=O)C(OC(C)=O)C2OC(C)=O)n2c(=O)n(-c3ccccc3)c(=O)n21 (configuration not stated)	.	.	/	/	.	/	/	/
O=C(Nc1ccccn1)c1ccc([N+](=O)[O-])o1	/	/	.	?	.	.	/	/
CN(C)c1ccc(C(=O)Nc2ccc(S(=O)(=O)Nc3nccs3)cc2)cc1	26	.	.	.	.	.	38	47
COCCN(Cc1ccccc1)C(=O)c1cccc(S(=O)(=O)N2CCN(Cc3ccccc3)CC2)c1	.	.	/	/	.	/	/	/
CC(C)(C)c1ccc(-c2cn(C[C@H](Cc3ccccc3)n3c(=O)c4ccccc4n3Cc3ccno3)nn2)cc1	/	.	/	/	/	/	/	/
Fc1cccc2sc(Nc3nc4ccccc4s3)nc12	14	.	.	.	.	.	13	29
O=C(Nc1c(F)cccc1F)c1cnc(N2CCN(c3ccccn3)CC2)c2ccccc12	.	.	.	.	.	.	/	/
O=C(O)C1CC=CCC1C(=O)N1CCN(c2nc(-c3ccccc3Cl)c3cc(Br)ccc3n2)CC1 (configuration not stated)	13	.	/	/	.	/	25	41
Cc1ccccc1/C=N/NC(=O)c1cccnc1	.	.	.	.	.	.	/	/
COC(=O)[C@]12C[C@H](CC(=O)N3CCCCC3)C(=O)N(CCC3=CCCCC3)C1=C[C@H](C(C)(C)C)O[C@@H]2C	.	.	/	/	/	/	/	/
Cc1ccc(-n2c(=O)c3sccc3n(CC(=O)NCc3ccco3)c2=O)cc1F	9.4	.	.	.	.	.	12.2	19.3
COC(=O)c1cc2c(c3c4ccccc4n(S(C)(=O)=O)c13)C(=O)N(Cc1ccccc1)C2	.	.	/	/	/	/	/	/
O=S1(=O)c2ccc(N3CCN(Cc4ccccc4F)CC3)cc2Oc2ccccc2CN1Cc1cn(Cc2cccc(C(F)(F)F)c2)nn1	/	.	/	/	/	/	/	/
SMILES	PG9 binder	SMARCA2 activ	HSF1 inhib	AI-2 QS mod	FXN GAA850 act	HSP90 inh	PG9 binder conf	PGV04 counter	others
CCC(C)N(C(=O)c1oc(=O)c2ccccc2c1-c1ccc(C)cc1)C(C)CC (configuration not stated)	/	.	/	/	/	/	/	/
CC(=O)c1sc(NC(=O)C(C)C)nc1C	48	.	.	.	.	.	46	64
O=C(CCC(=O)N1CCOCC1)Nc1ccc(Cl)c(Cl)c1	.	.	.	.	.	.	/	/
O=C(Nc1nc(=O)c2ccccc2s1)c1ccc(Cl)cc1	25	.	.	.	.	.	50	68
CCSc1nnc(NC(=O)c2csc3c2CCCC3)s1	9.2	.	/	.	.	.	24	38
Cn1cc(Cl)c(-c2n[nH]c(=S)n2-c2ccccc2)n1	16	.	.	.	.	.	15	17
Cc1c(C)c2ccc(OCC(=O)NCc3ccccn3)cc2oc1=O	.	.	.	.	.	.	/	/
COCCNc1ncnc2c1ncn2[C@H]1CN(Cc2ccccc2)C[C@@H](CO)O1	.	.	/	/	.	/	/	/
CC1(C(=O)Nc2cccc(Oc3ccccc3)c2)CCN1Cc1cccc2c1OCO2 (configuration not stated)	.	.	/	/	.	/	/	/
CCOC(=O)c1cc2c(nc1N)CCCC2	.	.	.	.	.	.	/	/
Cn1c(C(=O)NC2CCCCCC2)cc2c(=O)n(C)c3ccccc3c21	.	.	.	.	.	.	/	/
COC(=O)C1=C(C)N(Cc2ccccc2C(F)(F)F)C(=NCc2ccc(OC)cc2)NC1c1ccccc1C(F)(F)F (configuration not stated)	.	.	/	/	/	/	/	/
CCSc1nnc(NC(=O)c2cc3c(s2)CCCC3)s1	12	.	.	.	.	.	23	18	PG9 bind DR=.;PGV04 DR counter=.;PG126 binding DR=.
Cc1ccc(C(=O)C2=C(O)C(=O)N(Cc3cccnc3)C2c2ccc(OC(C)C)cc2)o1 (configuration not stated)	35.4	.	.	.	.	.	43.9	49.9
COc1cc(NC(=O)c2cccnc2Sc2ccc(C)c(C)c2)cc(OC)c1OC	.	.	.	.	.	.	/	/
COc1cc2cc(C(=O)N(C)Cc3ccccc3)[nH]c2cc1OC	15.6	.	.	.	.	.	14.7	21.6
C/C(=N\NC(=O)C1COc2ccccc2O1)c1ccc(Cl)s1 (configuration not stated)	24	.	.	.	.	.	.	.
Cc1cc(N2C(=O)C(O)=C(C(=O)c3cc4ccccc4o3)C2c2cccc(Br)c2)no1 (configuration not stated)	38	.	.	.	.	.	43	56
Cc1ccc(C2C(C(=O)c3cc4ccccc4o3)=C(O)C(=O)N2CCN2CCOCC2)cc1 (configuration not stated)	10	.	.	.	.	.	27	35
